Results: PubChem BioAssay
A number with no mark means an inactive call. The rule behind the calls is not given here.

Molecular target: Pantothenate synthetase (Mycobacterium tuberculosis (strain ATCC 25618 / H37Rv)) (UniProt P9WIL5)
Assay: Recombinant Mtb pantothenate synthetase (PanC) inhibitors, coupled enzyme, confirmatory (AID 375);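 note: 0% = full reaction with vehicle and 100% = no enzyme background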
Settings: coupled enzyme assay; at 10 µM, hits give high values

Chain of Pantothenate synthetase (Mycobacterium tuberculosis (strain ATCC 25618 / H37Rv)) (P9WIL5 whole entry, looked up): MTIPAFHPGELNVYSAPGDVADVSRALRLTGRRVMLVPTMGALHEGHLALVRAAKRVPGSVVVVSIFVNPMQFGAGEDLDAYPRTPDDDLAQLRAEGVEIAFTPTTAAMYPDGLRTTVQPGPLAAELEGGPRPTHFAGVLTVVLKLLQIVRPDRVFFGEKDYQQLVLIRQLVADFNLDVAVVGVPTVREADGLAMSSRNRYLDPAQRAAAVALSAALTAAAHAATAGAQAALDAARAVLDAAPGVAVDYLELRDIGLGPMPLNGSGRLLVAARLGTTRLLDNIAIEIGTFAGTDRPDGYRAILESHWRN

Compared with NC(=O)COC(=O)CNC(=O)c1ccc(Cl)cc1, CCOC(=O)C(NC(=O)c1ccc(OC)cc1)(N1CCOCC1)C(F)(F)F (stereo not given) is higher in inhibition: 0% for the first, 2% for the second.

Going from C/C=C(\C)c1nnc(NC(=O)C(C)C)s1 to Cc1nc(NC(=O)c2csc3ccccc23)sc1C, the inhibition falls from 1% to 0%.

Going from COc1ccc(C2/C(=C(/O)c3ccccc3)C(=O)C(=O)N2C)cc1 (stereo not given) to CCn1c(=O)c(C(=O)NCc2ccc(OC)cc2)c(O)c2ccccc21, the inhibition rises from 0% to 3%.

Compared with Cc1cc(C)n2cc(CSCc3ccco3)nc2n1, CC(C)c1cc(C(=O)NCc2ccco2)no1 is lower in inhibition: 2% for the first, 0% for the second.

Compared with Cc1ccc(S(=O)(=O)NCC(=O)N(CC(=O)NCc2ccccc2)CC2CCCO2)cc1 (stereo not given), O=C(O)COc1ccc(S(=O)(=O)NCCc2ccccc2)cc1 is higher in inhibition: 2% for the first, 6% for the second.

Compared with Cc1onc(-c2c(Cl)cccc2Cl)c1C(=O)NCCCN1CCOCC1, CCOC(=O)C1CCCN(C(=O)c2ccc3c(=O)n(CCOC)c(=S)[nH]c3c2)C1 (stereo not given) is higher in inhibition: 1% for the first, 2% for the second.

CC1CN(c2nc(-c3ccccc3)nc3ccccc23)CC(C)O1 (stereo not given) and CCCc1nc2ccccc2c(=O)n1NC(=O)c1c(O)c2cccc3c2n(c1=O)CCC3 are the same in inhibition: 0% for the first, 0% for the second.

Going from COc1ccccc1-c1c(C)nn2c(C)c(C(C)=O)cnc12 to Cc1ccc(-c2nn3c(=O)c(C)nnc3s2)cc1, the inhibition falls from 3% to 0%.

First: COc1cccc(OC)c1C(=O)N1CCN(S(=O)(=O)c2ccccc2)CC1
Second: CCOC(=O)N1CCN(C(=O)c2ccc3c(=O)n(Cc4ccc(OC)cc4)c(=S)[nH]c3c2)CC1
The inhibition of the first is lower: 0% for the first, 4% for the second.

Clc1ccc(-n2nnnc2Sc2ncnc3sccc23)cc1 and Nc1nc(-c2ccc(Cl)cc2)nn1C(=O)c1cccnc1 are the same in inhibition: 0% for the first, 0% for the second.

Going from CCCN1C2CCCC1CC(NC(=O)Nc1cccc(C(C)=O)c1)C2 (stereo not given) to CCc1cccc(NC(=O)Cn2cc3c(n2)CCCC3)c1, the inhibition falls from 1% to 0%.

COc1ccc2[nH]c(=O)c(CN(CCO)S(=O)(=O)c3ccc4c(c3)OCCO4)cc2c1 and CCN1C(=O)c2cccc3c(NC(=O)c4ccc5c(c4)OCCO5)ccc1c23 are the same in inhibition: 0% for the first, 0% for the second.

Going from CCOC(=O)CSc1nc(C)c(C(=O)OCC)s1 to CCOC(=O)c1ccc(NC(=O)CSC2=NC(=O)C(CC)C(=O)N2)cc1 (stereo not given), the inhibition rises from 0% to 3%.

Going from CC1CCCC(C)N1C(=O)CSc1nnc(-c2cccs2)o1 (stereo not given) to COC(=O)CSc1nc2sc3c(c2c(=O)n1C1CCCCC1)CCN(C)C3, the inhibition falls from 1% to 0%.

CC1/C(=N/O)C(CN(C)C)C2CC1C2(C)C (stereo not given) and Cc1cc(C)cc(N(CC(=O)NC2CCC(C)CC2)S(=O)(=O)c2c(C)noc2C)c1 (stereo not given) are the same in inhibition: 0% for the first, 0% for the second.

Compared with COc1cc(NC(=O)CC(C)C)ccc1NC(=O)c1ccco1, CCc1ccccc1NC(=O)c1ccoc1C is lower in inhibition: 1% for the first, 0% for the second.

Compared with O=C(CSc1nccn1Cc1ccccc1)Nc1nccs1, CCOc1nc(SCCOc2ccccc2)nc(N(C)C)n1 is higher in inhibition: 0% for the first, 4% for the second.

CC1=C(C(=O)OC(C)C)C(c2ccccn2)n2ncnc2N1 (stereo not given) and C/C(N)=C(\C#N)C(=O)NCCc1ccccn1 are the same in inhibition: 0% for the first, 0% for the second.

First: CCC(C)(C)n1nnnc1C(c1ccccc1OC)N1CCSCC1 (stereo not given)
Second: O=C(COC(=O)CCc1c[nH]c2ccccc12)NC1CCS(=O)(=O)C1 (stereo not given)
The inhibition of the first is higher: 5% for the first, 3% for the second.

Compared with CCOc1ccc(NC(=O)c2ccc3c(c2)N(Cc2ccc(F)cc2)C(=O)CS3=O)cc1 (stereo not given), COC(=O)c1ccc(NC(=O)C2CC(=O)N(c3cc(C)ccc3C)C2)cc1 (stereo not given) is lower in inhibition: 10% for the first, 5% for the second.
